Screens from PubChem BioAssay.
GLP1R cytotox – cytotoxic in the GLP-1 receptor inverse agonist counter-screen. HEK293 cAMP-luciferase reporter cells, luminescence, 24 h. Potency, µM (top dose mostly 38.3 µM), for the others: at the highest dose activity change, negative = inhibition, most hits filed as inhibitors. 0.13% of 410,000 active. AID 624418;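 note: loss of luciferase light is scored as toxicity; potency is the fitted concentration of half-maximal effect; % is set by controls: 0 for no effect and ±100 for the full control effect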
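Step one: seed cells (200 cells/uL, DMEM with 10% Nu serum, 1% pen-strep). Step two: 12-hour incubation at 37 deg C. Step three: pin 23 nL compound, incubate 24 hr. Step four: add luciferase reagent, read luminescence 12 min later.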
TRPML1 blocker – blocks the human TRPML1 channel; Q9GZU1; TRPML1-inducible cells, Ca2+ dye fluorescence, FDSS; hits give low values; inhibition of EC80 agonist-evoked calcium signal; activity change, negative = inhibition, % (no concentration beside the values); 0.02% of 390,000 active; AID 624415; in the data active = activity change below about -50%; inconclusive = between about -30% and that limit;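 note: stimulus is agonist 54-4 at its EC80 concentration; % is set by controls: 0 for no effect and ±100 for the full control effect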
Target sequence (Q9GZU1 whole entry, looked up): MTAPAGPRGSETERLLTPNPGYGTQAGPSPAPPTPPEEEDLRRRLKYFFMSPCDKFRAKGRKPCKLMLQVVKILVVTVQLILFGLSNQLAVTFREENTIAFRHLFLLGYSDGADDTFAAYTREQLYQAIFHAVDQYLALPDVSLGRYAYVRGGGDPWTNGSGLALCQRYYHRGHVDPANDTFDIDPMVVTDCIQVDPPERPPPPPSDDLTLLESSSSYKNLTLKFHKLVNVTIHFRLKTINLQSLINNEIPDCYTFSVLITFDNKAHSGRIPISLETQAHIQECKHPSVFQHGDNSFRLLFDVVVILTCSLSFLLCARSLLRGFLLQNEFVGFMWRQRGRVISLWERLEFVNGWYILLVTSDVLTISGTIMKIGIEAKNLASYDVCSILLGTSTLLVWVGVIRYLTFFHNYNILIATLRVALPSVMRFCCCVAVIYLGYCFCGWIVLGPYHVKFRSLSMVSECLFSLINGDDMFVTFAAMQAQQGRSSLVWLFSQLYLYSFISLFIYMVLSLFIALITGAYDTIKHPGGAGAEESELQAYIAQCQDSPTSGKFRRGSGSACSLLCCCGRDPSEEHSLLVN
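TRPML1-DL cells, Tet-induced overnight (~16 h, 37 °C) at 1,500 cells/well, were loaded with Ca8 no-wash dye plus quencher for 45-90 min at room temperature. Compounds were pinned during FDSS kinetic reading; agonist 54-4 at EC80 (4 uM final) then added.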
GLP-1R inv ag – acts as inverse agonist at human GLP-1 receptor; P43220; HEK293 GLP-1R CRE-luciferase, luminescence, 24 h; GLP-1R form is constitutively active; Potency, µM (highest dose often 38.3 µM), without a hit: at the top dose activity change, negative = inhibition, most hits filed as inhibitors; 1.6% of 410,000 active; AID 624417; note: potency is the fitted concentration of half-maximal effect; % is set by controls: 0 for no effect and ±100 for the full control effect; nearly all actives have a fitted effect of over 55% in size
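HEK293 cells stably co-expressing constitutively active GLP-1R and a cAMP-responsive luciferase reporter were seeded in DMEM with 10% Nu serum, given compounds after 12 h, and incubated 24 h at 37 deg C. Luminescence was then read.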
TRPML1 agonist – activates the human TRPML1 channel; Q9GZU1; TRPML1-expressing cells, Ca2+ dye fluorescence, FDSS; activation, % (test concentration not listed); 0.12% of 410,000 active; AID 624414; in the data active = activation above about 50%; inconclusive = mostly about 30% to 49%; note: 0% is about no effect
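Tetracycline-induced TRPML1-DL cells are seeded and incubated overnight before loading with a no-wash Ca2+ dye and quencher. Agonist activity is taken from the 110 s fluorescence read following compound pin-transfer on an FDSS, before EC80 54-4 challenge.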
GLP1R ag – GLP-1 receptor (human) agonism; HEK293 GLP-1R CRE-luciferase, luminescence, 4-6 h; cells express a hypersensitive GLP-1R form; 0.007% of 380,000 active; Potency, µM (series often up to 45.6 µM), for the others: at the highest dose activation, most hits filed as activators; AID 624172; note: potency is the fitted concentration of half-maximal effect; % of control where 0% means no effect
Starred values were filed as active, the others as inactive. A selection: hits, their analogues and other compounds. The true share with any hit is near 1.8%. Unless noted, calls come from the whole dose curve; as a rule, active = well fitted curve in the direction sought with a large enough effect; inconclusive = small, poorly fitted or top-dose-only effect, or another doubt; inactive = no such curve, though single readings can be large; an effect the other way counts as inactive or inconclusive.

Oc1ccc(Br)cc1C1C=C(c2ccc3c(c2)OCO3)NC(c2c(F)cccc2Cl)N1 (configuration not stated) was read as TRPML1 blocker -9 and TRPML1 agonist 2.
`NC(=O)c1cccc(-c2cnc(N)c(C(=O)c3cccnc3)n2)c1` gave GLP1R cytotox -14%, TRPML1 blocker 24, GLP-1R inv ag 3.5µM*, TRPML1 agonist 0 and GLP1R ag -12%.
Screening O=C1c2ccccc2CCCC12N=NCC2c1cccc2ccccc12 (configuration not stated) returned GLP1R cytotox 13%, TRPML1 blocker 18, GLP-1R inv ag 7.1µM*, TRPML1 agonist 2 and GLP1R ag 0%.
For Cn1c(C(=O)Nc2cccc(Cl)c2)cc2c(=O)n(C)c3ccccc3c21 the results were GLP1R cytotox -6%, TRPML1 blocker 0, GLP-1R inv ag 1%, TRPML1 agonist -1 and GLP1R ag 2%.
`Cn1ncc2c(Nc3ccc(Br)cc3)nc(Nc3ccc(Br)cc3)nc21` gave GLP1R cytotox -15%, TRPML1 blocker -12, GLP-1R inv ag inconclusive, TRPML1 agonist 1 and GLP1R ag 0%.
For O=[N+]([O-])c1ccc2c(c1)C=CC2 the results were TRPML1 agonist 0.
Cc1ccc(OCCSc2nc3ccccc3n2CC(=O)N2CCOCC2)cc1 was read as GLP1R cytotox 1%, TRPML1 blocker 8, GLP-1R inv ag -17% and TRPML1 agonist 1.
Screening Cc1ccc(CNC(=O)CCC(=O)N2CC3CCCN3c3ccccc32)cc1 (configuration not stated) returned GLP1R cytotox 0%, TRPML1 blocker 2, GLP-1R inv ag -25% and TRPML1 agonist 0.
For CC(C)[C@H](/C=C/C[Si](C)(C)C)[C@H](C)C(O)/C=C/CCCOC(=O)C(C)(C)C (some centres not stated) the results were TRPML1 blocker -9 and TRPML1 agonist 0.
`CCC(C)Sc1ccc(-c2nc3ccc(C)cn3c2NC2CCCCC2)cc1` (configuration not stated) gave GLP1R cytotox 2%, TRPML1 blocker 68, GLP-1R inv ag 1%, TRPML1 agonist 0 and GLP1R ag 5%.
Cc1cc(C)c2[nH]c(O)c(N=NC(=S)NCC3CCCO3)c2c1 (configuration not stated) was read as GLP1R cytotox 8.9µM*, TRPML1 blocker 12, GLP-1R inv ag inconclusive, TRPML1 agonist -1 and GLP1R ag 11%.
Screening c1ccc2c(c1)-c1cccc3cncc-2c13 returned GLP1R cytotox 12%, TRPML1 blocker -4, GLP-1R inv ag 3%, TRPML1 agonist 0 and GLP1R ag 15%.
`Cc1sc2ncn(CCn3cnc4sc(C)c(C)c4c3=O)c(=O)c2c1C` gave GLP1R cytotox -11%, TRPML1 blocker 33, GLP-1R inv ag 5µM*, TRPML1 agonist 1 and GLP1R ag -1%.
Screening C=CCn1c(CCc2cc(C(C)(C)C)c(O)c(C(C)(C)C)c2)n[nH]c1=S returned GLP1R cytotox 11µM*, TRPML1 blocker 25, GLP-1R inv ag inconclusive, TRPML1 agonist 3 and GLP1R ag 7%.
`CCS(=O)(=O)c1ccc(N=Nc2ccc(O)c3ncccc23)c(OC)c1` gave GLP1R cytotox inconclusive, TRPML1 blocker 18, GLP-1R inv ag 0%, TRPML1 agonist 0 and GLP1R ag 2%.
`OC(c1cccc(F)c1)c1ncc(-c2ccc(C(F)(F)F)cc2)[nH]1` (configuration not stated) gave GLP1R cytotox -2%, TRPML1 blocker 9, GLP-1R inv ag inconclusive, TRPML1 agonist 0 and GLP1R ag 19%.
Cc1cccc(NC(=S)NCCc2ccccc2)n1 was read as GLP1R cytotox 4µM*, TRPML1 blocker 7, GLP-1R inv ag inconclusive, TRPML1 agonist 2 and GLP1R ag 16%.
`Cc1cc(NC(=O)c2cccs2)ccc1NC(=O)Cc1ccccc1` gave GLP1R cytotox 5%, TRPML1 blocker 1, GLP-1R inv ag 14%, TRPML1 agonist 0 and GLP1R ag 4%.
`COc1ccc(NC(=O)CC2C(=O)N(C)C(=S)N2CCc2ccc(F)cc2)cc1` (configuration not stated) gave GLP1R cytotox -21%, TRPML1 blocker 7, GLP-1R inv ag 11µM*, TRPML1 agonist 3 and GLP1R ag 5%.
`CCCOc1ccc(NC(=O)CC2C(=O)N(CC)C(=S)N2Cc2cccs2)cc1` (configuration not stated) gave GLP1R cytotox -28%, TRPML1 blocker -7, GLP-1R inv ag 10µM*, TRPML1 agonist 1 and GLP1R ag 0%.
Screening Cc1cc(C)c2nc(N(CCN(C)C)C(=O)c3ccc(S(=O)(=O)N(C)CC4CCCO4)cc3)sc2c1 (configuration not stated) returned GLP1R cytotox 5%, TRPML1 blocker 15, GLP-1R inv ag 10µM*, TRPML1 agonist 0 and GLP1R ag -6%.
`Cc1ccc(NC(=O)CSCc2cnn(-c3ccccc3)c2-n2cccc2)c(C)c1` gave GLP1R cytotox 3%, TRPML1 blocker -11, GLP-1R inv ag inconclusive and TRPML1 agonist 4.
`COc1cc(-c2nnc(SCC3(c4ccc(Br)cc4)OCCO3)o2)cc(OC)c1OC` gave GLP1R cytotox 9%, TRPML1 blocker 35, GLP-1R inv ag 4µM*, TRPML1 agonist 3 and GLP1R ag 4%.
For C/C=C1\COC(C(=O)NCc2ccccn2)(C(F)(F)F)C=C1C=C(C)C (configuration not stated) the results were TRPML1 blocker 15 and TRPML1 agonist 1.
Screening CCC(C)(c1nnnn1-c1c(C)cccc1C)N(N=O)c1ccccc1Cl (configuration not stated) returned GLP1R cytotox -6%, TRPML1 blocker 66, GLP-1R inv ag 7.9µM*, TRPML1 agonist 2 and GLP1R ag -3%.
Screening O=C(CNC(=S)N(Cc1ccccc1)Cc1cccs1)NCc1ccc(F)cc1 returned GLP1R cytotox -24%, TRPML1 blocker 13, GLP-1R inv ag 2.8µM*, TRPML1 agonist 3 and GLP1R ag 7%.
Cc1nc(SCc2cccc(C(=O)O)c2)nc2c1CCCC2 was read as GLP1R cytotox 0%, TRPML1 blocker -1, GLP-1R inv ag 8.9µM*, TRPML1 agonist 2 and GLP1R ag -1%.
Screening COc1ccc(Br)cc1CNC(=O)c1cnc2sc(N3CCCCCC3)nn2c1=O returned GLP1R cytotox 1%, TRPML1 blocker 10, GLP-1R inv ag 3% and TRPML1 agonist 0.
CCn1cc(CN2CCCC(C(=O)Nc3cccc(-c4cc5ccccc5[nH]4)c3)C2)c(C)n1 (configuration not stated) was read as GLP1R cytotox inconclusive, TRPML1 blocker -3, GLP-1R inv ag 11µM*, TRPML1 agonist 0 and GLP1R ag 1%.
Screening O=C1[C@H]2[C@@H](c3ccc(C(F)(F)F)cc3)N[C@]3(CCCN(Cc4ccccc4)C3=O)[C@H]2C(=O)N1Cc1ccccc1 returned GLP1R cytotox 0%, TRPML1 blocker 1, GLP-1R inv ag 11µM*, TRPML1 agonist 0 and GLP1R ag -6%.
`Cc1c(C(=O)OC2CCCCC2)[nH]c2c1C(=O)CC(c1ccccc1Cl)C2` (configuration not stated) gave GLP1R cytotox -11%, TRPML1 blocker -8, GLP-1R inv ag inconclusive and TRPML1 agonist 0.
CC1(C)CC(=O)c2cc(C(=O)Nc3cccc4ccccc34)c(=O)[nH]c2C1 was read as TRPML1 agonist -1.
